Redox H2O2 prof = compounds producing H2O2 with reducing agent – biochemical, NIH compound library profiling, artefact control for MLSCN library redox annotation, primary screen. DTT-dependent redox cycling H2O2, phenol red/HRP absorbance; 100% = 100 µM peroxide control, 0% = buffer. activation, % at 10 µM. actives 0.03% (n = 200,000);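 active = activation of at least 50% relative to the plate's high and low controls in the primary single-dose screen; inactive = activation below 50%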;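 also: compound incubated with DTT at 0.8 mM final as the reducing agent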
S1P4 antag = blocks the human S1P4 receptor. O95977. S1P4-expressing cells, antagonist mode, reporter read-out. inhibition, % at 4.98 µM. actives 0.26% (n = 220,000). AID 1510; in the data active = inhibition above about 29%;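 also: 0% = wells stimulated with agonist and 100% = vehicle wells without agonist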
S1P3 antagonist = blocks the human S1P3 receptor | Q99500 | CHO S1P3 NFAT-BLA reporter, FRET fluorescence, antagonist mode | inhibition, % at 4.98 µM | actives 0.27% (n = 170,000);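 active = inhibition above the plate cutoff, the mean inhibition of test wells on that plate plus 3 SD, cut at about 28% in these data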;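 also: cells challenged with S1P at its EC80 of 0.8 µM; blue over green emission ratio from cleaved BLA substrate after 4 h stimulation; 0% = S1P-stimulated wells and 100% = unstimulated DMSO-only wells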
S1P4 ag = agonists of human S1P4 receptor; S1P4-expressing cell line, agonist reporter assay; actives 0.35% (n = 220,000); activation, % at 4.98 µM; in the data active = activation above about 11%;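 also: 0% = DMSO vehicle and 100% = reference agonist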
p97 ATPase inh = human p97 ATPase inhibition. P55072. inhibition, % at 8 µM. recombinant p97 ATPase, Kinase-Glo ATP luminescence, 3 h. actives 0.42% (n = 220,000). AID 1481; in the data active = inhibition above about 15%;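 also: 0% = DMSO vehicle and 100% = wells lacking enzyme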
Target sequence (P55072 whole entry, looked up): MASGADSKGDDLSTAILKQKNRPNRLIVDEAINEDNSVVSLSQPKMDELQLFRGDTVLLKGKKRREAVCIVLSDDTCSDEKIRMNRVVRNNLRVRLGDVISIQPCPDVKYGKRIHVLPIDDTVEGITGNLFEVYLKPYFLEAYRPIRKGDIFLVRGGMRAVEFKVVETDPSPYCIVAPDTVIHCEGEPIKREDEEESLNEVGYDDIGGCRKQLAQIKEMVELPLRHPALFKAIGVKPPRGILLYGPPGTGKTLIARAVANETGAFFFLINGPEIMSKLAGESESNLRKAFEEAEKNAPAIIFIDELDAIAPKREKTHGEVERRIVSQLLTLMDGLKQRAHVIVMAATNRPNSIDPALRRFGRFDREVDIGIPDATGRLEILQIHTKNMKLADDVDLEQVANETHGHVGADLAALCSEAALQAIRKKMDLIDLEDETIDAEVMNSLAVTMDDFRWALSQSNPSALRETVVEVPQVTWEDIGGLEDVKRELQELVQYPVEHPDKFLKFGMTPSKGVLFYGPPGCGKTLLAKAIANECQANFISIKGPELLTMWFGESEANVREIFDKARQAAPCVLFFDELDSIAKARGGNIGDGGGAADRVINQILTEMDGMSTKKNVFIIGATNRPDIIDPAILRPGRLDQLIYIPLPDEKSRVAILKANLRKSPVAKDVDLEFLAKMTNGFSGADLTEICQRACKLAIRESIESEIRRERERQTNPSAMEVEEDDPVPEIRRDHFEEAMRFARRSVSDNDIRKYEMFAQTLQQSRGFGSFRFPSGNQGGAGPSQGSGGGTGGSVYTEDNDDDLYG
Arbovirus inh = antivirals against arbovirus infection. AID 1251. inhibition, % at 10 µM. actives 0.37% (n = 200,000). arbovirus infection cell-based antiviral screen; in the data active = inhibition above about 30%
Active calls of the source: *; . = no result shown. Hits are enriched below; roughly 1.6% of the tested compounds scored in any of these assays.

SMILES	Redox H2O2 prof	S1P4 antag	S1P3 antagonist	S1P4 ag	p97 ATPase inh	Arbovirus inh
O=C(N/N=C/c1ccccc1)c1n[nH]c2c1CCCC2	-0.3	-11.8	20.2	1.9	-3.9	-2.9
C(=N\Nc1nc(-c2ccccc2)cs1)/c1ccco1	0.6	3.6	5.6	3.2	7.7	36.2*
Cc1nc(NS(=O)(=O)c2ccccc2C)c2c3c(sc2n1)CCC3	0.9	-20.5	.	-1.2	5.2	37.7*
O=C(NC(=S)NCCC1=CCCCC1)c1ccccc1Br	-0.8	-8.0	-15.1	-0.6	0.2	37.3*
CCN(c1ccccc1)S(=O)(=O)c1ccc(N)c(OC)c1	0.4	0.7	.	-3.8	-3.0	-20.8
COc1ccccc1NC(=S)N(CCCN1CCOCC1)Cc1cccs1	-1.2	-6.5	-11.8	-0.5	3.9	2.8
FC(F)(F)c1cccc(-c2nnc3ccc(C(F)(F)F)cn23)c1	-0.3	-5.2	93.1*	0.6	8.1	7.5
Cc1ccccc1-c1nc2sc3c(c2c(=O)o1)CCC3	0.4	-17.8	.	1.9	-1.0	9.3
O=C(NNC(=O)c1cc2cc(Br)ccc2oc1=O)c1ccc(O)cc1	-1.3	-2.9	3.7	3.2	14.7*	3.1
COc1ccc(CN2CN(S(=O)(=O)c3cccs3)c3nc4ccccc4nc32)cc1	.	8.7	-11.3	1.0	-0.5	.
COc1ccc(-n2cc(C(=O)c3cc4ccccc4oc3=O)c(C(C)=O)n2)cc1	0.0	2.6	.	-1.5	0.9	-4.3
O=C1CC(NC(=O)C(F)(F)F)=NN1c1ccccc1	-0.6	17.0	-10.7	0.0	9.7	-27.2
Cc1ccc(NC(=O)C2c3ccccc3Oc3ccccc32)c(C)c1	0.7	-2.5	-32.5	1.1	-3.9	-0.5
Cc1cc(/C=N/n2cnnc2)c(C)n1-c1ccc(OCc2ccc(F)cc2)cc1	2.8	-21.5	76.9*	-0.1	-0.2	-17.7
CC(C)CCC1=NN(C(=O)c2ccco2)C(O)(C(F)(F)F)C1 (stereo unspecified)	-0.6	9.9	0.7	1.1	-6.7	-11.3
C=CCN1CCN(C(c2ccc(Cl)cc2)c2nnnn2CCc2ccc(OC)c(OC)c2)CC1 (stereo unspecified)	0.0	-7.2	103.6*	1.8	-7.3	9.3
O=c1oc(-c2ccccc2)nc2sc3c(c12)CCCC3	0.2	-0.2	.	-0.3	-3.0	31.8*
Cc1cc(C)n(C(=O)c2ccc(NC(=O)C3CC3)cc2)n1	0.1	-8.5	93.3*	-1.5	2.5	-3.6
COc1cc(C(N)=O)cc(Cl)c1OCc1ccccc1	-0.1	7.1	-7.6	0.7	2.9	-3.2
COc1cccc2c1C(=O)c1c(O)c3c(c(O)c1C2=O)C[C@@](O)(C(C)=O)C[C@@H]3O[C@H]1C[C@H](N)[C@H](O)[C@H](C)O1	3.1	101.4*	-2.2	-2.8	-4.1	-44.6
Cc1nnc2sc(SCC(=O)Nc3cccc(Cl)c3)nn2c1=O	0.4	-14.9	-16.5	2.0	-0.6	-9.2
CCOC(=O)c1c(-c2ccc(C)o2)csc1NC(=S)NC(=O)c1ccccc1Br	-0.3	-9.2	.	-1.2	1.9	46.7*
Cc1ccc2cc(C3CC(c4ccco4)=NN3S(=O)(=O)c3ccccc3)c(Cl)nc2c1 (stereo unspecified)	0.3	1.6	-0.1	4.1	1.5	37.3*
Cc1ccc2cc(C3CC(c4ccco4)=NN3S(C)(=O)=O)c(Cl)nc2c1 (stereo unspecified)	.	1.2	-1.1	0.0	10.6	.
Cc1ccc(-c2csc(N/N=C/c3ccco3)n2)cc1	-4.8	-11.7	.	0.5	1.5	24.0
SMILES	Redox H2O2 prof	S1P4 antag	S1P3 antagonist	S1P4 ag	p97 ATPase inh	Arbovirus inh
CN(C(=O)c1coc(=O)c2ccccc12)c1ccc(Br)cc1	-3.0	9.8	-1.5	0.5	0.4	39.5*
CN(Cc1ccccc1NC(=O)c1ccc(S(=O)(=O)N(C)C)cc1)C1CCCCC1	-1.0	-19.9	-10.2	0.3	-5.0	47.5*
O=C(Nc1ccc(OC(F)(F)F)cc1)c1[nH]ncc1[N+](=O)[O-]	-0.2	6.0	-3.9	1.4	4.1	30.3*
CCOC(=O)c1sc(NC(=O)CSc2n[nH]c(-c3ccccc3)n2)c(C#N)c1C	0.3	-10.3	-5.8	0.8	1.1	-40.6
CCC(C)(C)C1CCc2c(sc(NC(=O)c3ccccc3C(=O)O)c2C#N)C1 (stereo unspecified)	.	9.0	-4.2	-0.1	-10.3	.
Cc1ccc(C(=O)Nc2ccccc2C(=O)NC(CC(=O)O)C(=O)O)cc1 (stereo unspecified)	-0.2	-0.7	16.1	0.4	31.8*	3.0
C=CCNC(=O)Nc1ccc(Cl)cn1	0.0	2.8	-11.4	-1.2	-2.2	5.1
C(=N\Nc1nc(-c2ccccc2)cs1)/c1cccs1	-1.7	-15.0	.	-1.3	1.4	34.8*
O=C(Nc1ccccc1)c1ccsc1	0.0	-22.2	7.0	1.7	-3.0	2.2
CC(C)(C)C1CCc2c(sc(NC(=O)C3CC=CCC3C(=O)O)c2C#N)C1 (stereo unspecified)	0.1	-10.3	-8.9	0.9	-5.6	35.6*
COc1ccc(-c2noc(-c3ccccc3-c3ccccc3)n2)cc1OC	-0.7	-15.2	-17.8	-0.3	-9.7	30.9*
Cc1ccc(NC(=O)c2cncc(Br)c2)c(O)c1	-1.6	-9.2	-7.7	1.3	9.5	38.9*
CCOc1ccc(-n2c(C)cc(/C=C3/C(=N)N4C(=NC3=O)SN=C4S(C)(=O)=O)c2C)cc1	0.3	-9.7	-15.6	1.9	2.1	42.2*
CCCCCCCCCC(=O)N/N=C/c1ccc(C)s1	0.6	-11.7	.	2.9	-2.3	-49.3
CCCCN(CCCC)CC(O)COc1ccccc1Br (stereo unspecified)	0.0	-6.8	13.4	-0.8	0.9	39.3*
Cc1cccc(C)c1-n1c(C)nn(Cc2ccc([N+](=O)[O-])cc2)c1=O	-0.5	-5.0	1.9	1.2	-0.5	5.1
O=C(Nc1ccc(Cl)cc1)c1ccc(Br)cc1F	-0.5	0.6	-4.4	2.4	-2.4	2.2
Cc1ccc(Nc2nc(Cl)nc(N(C)C#N)n2)cc1	1.3	18.6	.	-0.5	21.2*	4.7
Cc1ccccc1OCCSCc1nc2ccccc2[nH]1	-0.2	-3.8	-10.9	-0.5	-3.4	66.2*
CC(C)(C#CCN1CCCCC1)OCCOC(c1ccccc1)c1ccccc1	0.2	-21.7	12.5	3.1	-5.2	4.4
Cc1ccccc1C(=O)c1ccc2c(c1)n(C)c(=O)n2C	-1.0	3.4	.	1.2	0.6	-11.6
Oc1ccccc1Nc1nc(NCC2CCCO2)c2ccccc2n1 (stereo unspecified)	3.2	-9.0	11.8	1.7	1.0	-1.1
Cc1cccc(NC(=O)CNC(=O)COc2cc(F)ccc2[N+](=O)[O-])c1C	-1.4	-35.1	13.5	1.7	-6.6	-3.5
